According to PubChem BioAssay (NCI):
This is part of a sample that, as a whole, favours compounds with a hit. Of some 83,000 tested, about 20% had one in any assay.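 Single-dose data. Exposure time 48 hours. Values below 10 considered active.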 Values without a mark were called inactive. Active and inactive are the calls of the source.

Assays:
Assay in all cases: NCI-60 one-dose screen, 48 h (100 = growth as untreated, 0 = no growth, -100 = all killed)
Settings in all cases: 10 µM
[1] = system: NCI-H23 lung
[2] = system: NCI-H226 lung
[3] = system: NCI-H322M lung
[4] = system: HOP-62 NSCLC
[5] = system: NCI-H460 lung
[6] = system: HOP-92 NSCLC
[7] = system: NCI-H522 lung
[8] = system: A549/ATCC NSCLC
[9] = system: 786-0 renal
[10] = system: COLO 205 colon
[11] = system: DU-145 prostate
[12] = system: K-562 leukemia
[13] = system: MALME-3M melanoma
[14] = system: MDA-MB-231 breast
[15] = system: RXF 393 renal
[16] = system: SF-268 CNS
[17] = system: SF-295 CNS
[18] = system: SF-539 CNS
[19] = system: UACC-257 melanoma
[20] = system: M14 melanoma

CCCCCCCCCCCCc1ccc(C(=O)/C=C/C(=O)O)cc1
growth [1]: 78.6%
growth [2]: 121%
growth [3]: 116%
growth [4]: 93%
growth [5]: 94.2%
growth [6]: 46.4%
growth [7]: -24.2% (active)
growth [8]: 78.4%
growth [9]: -3.51% (active)
growth [10]: 21.6%
growth [11]: 89.8%
growth [12]: -5.52% (active)
growth [13]: 69.1%
growth [14]: 29.4%
growth [15]: 80.8%
growth [16]: 100%
growth [17]: 80.2%
growth [18]: 76.5%
growth [19]: 96.1%
growth [20]: 62.1%

COc1cc(-c2nc3cc(Cl)c(Cl)cc3[nH]2)ccc1OCC(=O)NN
growth [1]: 92.8%
growth [2]: 90.5%
growth [3]: 79.1%
growth [4]: 72%
growth [5]: 84.8%
growth [6]: 94%
growth [7]: 67.5%
growth [8]: 71%
growth [9]: 96.1%
growth [10]: 108%
growth [11]: 75.5%
growth [12]: 31.9%
growth [13]: 95.3%
growth [14]: 57.8%
growth [15]: 131%
growth [16]: 77.6%
growth [17]: 71.5%
growth [18]: 80.5%
growth [19]: 96.9%
growth [20]: 95.1%

COc1ccc(C(=O)/C=C/c2cc(-c3ccc4c(c3)OCO4)n[nH]2)cc1OC
growth [1]: 61.6%
growth [2]: 39.6%
growth [3]: 36.3%
growth [4]: 51.1%
growth [5]: 15.7%
growth [6]: 55.7%
growth [7]: 19.4%
growth [8]: 37.9%
growth [9]: 71.7%
growth [10]: 56.1%
growth [11]: 39.7%
growth [12]: 23.8%
growth [13]: 94.4%
growth [14]: 58.3%
growth [15]: 38.6%
growth [16]: 45.4%
growth [17]: 53.4%
growth [18]: 42.2%
growth [19]: 109%
growth [20]: 91.6%

CCCCOCCOCCOCc1cc2c(cc1Br)OCO2
growth [1]: 99.3%
growth [2]: 97.4%
growth [3]: 91.8%
growth [4]: 92.7%
growth [5]: 111%
growth [6]: 85%
growth [7]: 80.4%
growth [8]: 91.2%
growth [9]: 100%
growth [10]: 107%
growth [11]: 107%
growth [12]: 94.7%
growth [13]: 94.8%
growth [14]: 97.1%
growth [15]: 108%
growth [16]: 103%
growth [17]: 100%
growth [18]: 92.5%
growth [19]: 101%
growth [20]: 110%

N=C(N)c1ccc(-c2ccc(-c3ccccc3)s2)cc1F
growth [1]: -65.9% (active)
growth [2]: -62.7% (active)
growth [3]: -88.5% (active)
growth [4]: -83% (active)
growth [5]: -79.5% (active)
growth [6]: -83.7% (active)
growth [7]: -75.2% (active)
growth [8]: -74.2% (active)
growth [9]: -85% (active)
growth [10]: -78.1% (active)
growth [11]: -95.5% (active)
growth [12]: -70.8% (active)
growth [13]: -76.7% (active)
growth [14]: -82.3% (active)
growth [15]: -86.9% (active)
growth [16]: -84.6% (active)
growth [17]: -77.9% (active)
growth [18]: -97.3% (active)
growth [19]: -84.1% (active)
growth [20]: -93.1% (active)

Cc1ccccc1C1=N[C@@H](Cc2ccccc2)C(=O)c2c(nc3ccccn23)N1
growth [1]: 95.3%
growth [2]: 98.9%
growth [3]: 106%
growth [4]: 93.4%
growth [5]: 103%
growth [6]: 90.5%
growth [7]: 121%
growth [8]: 91.7%
growth [9]: 101%
growth [10]: 107%
growth [11]: 113%
growth [12]: 113%
growth [13]: 109%
growth [14]: 104%
growth [15]: 105%
growth [16]: 104%
growth [17]: 96.5%
growth [18]: 99.4%
growth [19]: 87.3%
growth [20]: 102%

CC(C)=C1CCC(C)C/C1=N\N=C(N)N (stereo not given)
growth [1]: 105%
growth [2]: 97.9%
growth [3]: 97.1%
growth [4]: 101%
growth [5]: 102%
growth [6]: 85.8%
growth [7]: 90.8%
growth [8]: 91.8%
growth [9]: 93.3%
growth [10]: 108%
growth [11]: 105%
growth [12]: 97.9%
growth [13]: 100%
growth [14]: 113%
growth [15]: 107%
growth [16]: 99.2%
growth [17]: 98.4%
growth [18]: 104%
growth [19]: 93.5%
growth [20]: 102%

NS(=O)(=O)c1ccc(N2N=C(c3ccc(-c4ccccc4)cc3)CC2c2ccc(Cl)cc2)cc1 (stereo not given)
growth [1]: 85.9%
growth [2]: 81%
growth [3]: 87.6%
growth [4]: 90.8%
growth [5]: 70.1%
growth [6]: 78.4%
growth [7]: 75.1%
growth [8]: 64.1%
growth [9]: 95.9%
growth [10]: 103%
growth [11]: 96.6%
growth [12]: 71.2%
growth [13]: 106%
growth [14]: 86.9%
growth [15]: 73.4%
growth [16]: 83.5%
growth [17]: 88.4%
growth [18]: 93.9%
growth [19]: 92.4%
growth [20]: 98.2%

COc1ccc(-c2cc(=O)n(-c3nc4ccccc4[nH]3)[nH]2)cc1OC
growth [1]: 80.4%
growth [2]: 85.1%
growth [3]: 66.6%
growth [4]: 71.6%
growth [5]: 41.4%
growth [6]: 17.4%
growth [7]: 49.2%
growth [8]: 59%
growth [9]: 83%
growth [10]: 113%
growth [11]: 83%
growth [12]: 26.5%
growth [13]: 67.2%
growth [14]: 94.5%
growth [15]: 3.51% (active)
growth [16]: 72.3%
growth [17]: -12.8% (active)
growth [18]: 71.3%
growth [19]: 89.2%
growth [20]: 54.5%

FC(F)(F)c1ccc(-c2cnc(Cl)nc2NC2CCCCCC2)cc1
growth [1]: 25.8%
growth [2]: 42.1%
growth [3]: 71.1%
growth [4]: 33.4%
growth [5]: 25.8%
growth [6]: -28.4% (active)
growth [7]: -6.08% (active)
growth [8]: 17.4%
growth [9]: 40.1%
growth [10]: 22%
growth [11]: 59.7%
growth [12]: 11.9%
growth [13]: -42.8% (active)
growth [14]: 47.4%
growth [15]: 31.3%
growth [16]: 39.4%
growth [17]: -45.6% (active)
growth [18]: 75.1%
growth [19]: -10.3% (active)
growth [20]: 21.8%

COc1ccc(/C=C2\CCC3C(CCCC34OCCO4)C2=O)cc1 (stereo not given)
growth [1]: 94.2%
growth [2]: 97.8%
growth [3]: 79.5%
growth [4]: 99.3%
growth [5]: 105%
growth [6]: 92.3%
growth [7]: -1.7% (active)
growth [8]: 89.7%
growth [9]: 96.2%
growth [10]: 94.5%
growth [11]: 87.6%
growth [12]: 39.7%
growth [13]: 70.5%
growth [14]: 96%
growth [15]: 96.6%
growth [16]: 97.2%
growth [17]: 107%
growth [18]: 88.8%
growth [19]: 91%
growth [20]: 95.6%

CCCCCCCCCCCCCCCC(=O)N1CCN(C)CC1
growth [1]: 85.1%
growth [2]: 106%
growth [3]: 71.3%
growth [4]: 89%
growth [5]: 68.6%
growth [6]: 31.7%
growth [7]: 17.1%
growth [8]: 95.5%
growth [9]: 86%
growth [10]: 68.6%
growth [11]: 87.2%
growth [12]: 15.9%
growth [13]: 90.3%
growth [14]: 54.7%
growth [15]: 77%
growth [16]: 73.7%
growth [17]: 83.7%
growth [18]: 73.9%
growth [19]: 91.8%
growth [20]: 80.2%

CCOC(=O)C1=C(Nc2ccc(OC)cc2)C(N)=NC1=N
growth [1]: 52.6%
growth [2]: 42.9%
growth [3]: 50.2%
growth [4]: 52.4%
growth [5]: 22.2%
growth [6]: 48.4%
growth [7]: 42%
growth [8]: 31.8%
growth [9]: 59.3%
growth [10]: -10.1% (active)
growth [11]: 44.1%
growth [12]: 19%
growth [13]: 31.9%
growth [14]: 67.5%
growth [15]: 46.7%
growth [16]: 60%
growth [17]: 54.8%
growth [18]: 25%
growth [19]: 44.9%
growth [20]: 27.3%

Cc1ncc([N+](=O)[O-])n1CCOc1ccc(C(=O)/C=C/c2ccc(C(F)(F)F)cc2)cc1
growth [1]: 88%
growth [2]: 76.2%
growth [3]: 66.4%
growth [4]: 88.9%
growth [5]: 79.5%
growth [6]: 67.1%
growth [7]: 67.1%
growth [8]: 55.5%
growth [9]: 63.3%
growth [10]: 61.2%
growth [11]: 56.4%
growth [12]: 14%
growth [13]: 81.8%
growth [14]: 82.9%
growth [15]: 64.1%
growth [16]: 77.4%
growth [17]: 73.8%
growth [18]: 57.5%
growth [19]: 82.9%
growth [20]: 79.7%

CC(C)C[C@H](NC(=O)Cn1ccc(Nc2ccccc2)cc1=O)B(O)O
growth [1]: 44.1%
growth [2]: -71.1% (active)
growth [3]: 91.5%
growth [4]: 49.5%
growth [5]: 77.3%
growth [6]: 1.31% (active)
growth [7]: -24% (active)
growth [8]: 71.4%
growth [9]: 33.1%
growth [10]: 40.8%
growth [11]: 38.9%
growth [12]: 39.1%
growth [13]: -11.7% (active)
growth [14]: 48.9%
growth [15]: -16.7% (active)
growth [16]: 34.2%
growth [17]: 37.8%
growth [18]: -57.7% (active)
growth [19]: 7.65% (active)
growth [20]: 31.8%

Cc1ccc(S(=O)(=O)Nc2cccc3[nH]c(C(F)(F)F)nc23)cc1
growth [1]: 39.5%
growth [2]: 68.4%
growth [3]: 36.4%
growth [4]: 36.4%
growth [5]: 7.86% (active)
growth [6]: -3.66% (active)
growth [7]: -6.23% (active)
growth [8]: 24%
growth [9]: 47.7%
growth [10]: -21.6% (active)
growth [11]: 19%
growth [12]: 11.6%
growth [13]: 12.7%
growth [14]: 31.4%
growth [15]: 3.7% (active)
growth [16]: 60%
growth [17]: 0.543% (active)
growth [18]: -11.9% (active)
growth [19]: 43.1%
growth [20]: 15.2%
